From PubChem BioAssay (NCATS) come the findings set out here.

Assay [1] concerns TAB113. The assay can be described thus: qHTS profiling for inhibitors of Plasmodium falciparum proliferation (AID 504749). Note: nearly all actives have a fitted effect of over 60% in size. Conditions: P. falciparum in erythrocytes, SYBR Green DNA, 72 h; series mostly up to 28.7 µM. The method, boiled down:
(§1)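 In a 72 h erythrocytic culture (37 C, humidified, 5% CO2) at 2.5% hematocrit and 0.3% starting parasitemia, compounds were tested; SYBR Green I in detergent lysis buffer stained parasite DNA overnight.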
On the technique in general: In qHTS, concentration-response curves come from the screen itself.

The test system of assay [2] is TAB165. The description is as above. As to conditions: P. falciparum in erythrocytes, SYBR Green DNA, 72 h; series mostly up to 28.7 µM. An outline of the steps:
as §1

The test system of assay [3] is W2. The description is as above. Conditions: P. falciparum in erythrocytes, SYBR Green DNA, 72 h; series mostly up to 28.7 µM. The method, boiled down: as §1
In assay [4] the test system is CRL-7250. The assay can be described thus: Cytotoxic Profiling of Annotated Libraries Using Quantitative High-Throughput Screening (AID 1296008). For max response: % is set by controls: 0 for no effect and ±100 for the full control effect. Note: nearly all actives have a fitted effect of over 60% in size. As to conditions: Five cell lines viability, CellTiter-Glo ATP luminescence, 48-72 h; max response: hits give low values. The method, boiled down: (§2)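 Cytotoxicity was measured as CellTiter-Glo ATP luminescence, read after 10 min at room temperature. Compound treatment of the cells lasted 48 or 72 hr at 37 degrees Celsius in a qHTS format.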

The test system of assay [5] is HaCat. The description is as above. Conditions: Five cell lines viability, CellTiter-Glo ATP luminescence, 48-72 h; max response: hits give low values. An outline of the steps:
as §2

Assay [6] has as its system KB-3-1. The assay is described as above. As to conditions: Five cell lines viability, CellTiter-Glo ATP luminescence, 48-72 h; max response: hits give low values. An outline of the steps:
as §2
Background: Cellular ATP, detected with luciferase, serves as a proxy for viable cell number.

Assay [7] concerns NIH3T3. The description is as above. Conditions: Five cell lines viability, CellTiter-Glo ATP luminescence, 48-72 h; max response: hits give low values. The method, boiled down: as §2
Assay [8] has as its system HACAT. As to the kind of experiment: qHTS assay to identify novel small-molecules to repurpose for Merkel cell carcinoma treatment (AID 1296009). Note: nearly all actives have a fitted effect of over 60% in size. As to conditions: MCC and control cell lines, CellTiter-Glo viability, 72 h; at 44.8 µM (top of the series) unless noted. An outline of the steps:
(§3)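 Cell viability measured by CellTiter-Glo following 72 hr compound treatment at 37 degree celsius, with NPC and MIPE libraries tested in 8- and 11-point concentration series.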

For assay [9], the system named is HEK293T. The assay is described as above. As to conditions: MCC and control cell lines, CellTiter-Glo viability, 72 h; at 44.8 µM (top of the series). An outline of the steps:
as §3

Assay [10] deals with MCC-13. Described as above. As to conditions: MCC and control cell lines, CellTiter-Glo viability, 72 h; series mostly up to 46 µM. An outline of the steps: as §3
The test system of assay [11] is MCC-26. The assay is described as above. As to conditions: MCC and control cell lines, CellTiter-Glo viability, 72 h; series mostly up to 46 µM. The method, boiled down: as §3
The test system of assay [12] is MKL-1. The assay is described as above. Conditions: MCC and control cell lines, CellTiter-Glo viability, 72 h; series mostly up to 46 µM. An outline of the steps:
as §3

Assay [13] has as its system MKL-2. Described as above. As to conditions: MCC and control cell lines, CellTiter-Glo viability, 72 h; series mostly up to 46 µM. An outline of the steps: as §3
Assay [14] deals with NIH3T3. The description is as above. As to conditions: MCC and control cell lines, CellTiter-Glo viability, 72 h; at 44.8 µM (top of the series) unless noted. An outline of the steps: as §3
For assay [15], the system named is UISO. Described as above. As to conditions: MCC and control cell lines, CellTiter-Glo viability, 72 h; series mostly up to 46 µM. An outline of the steps:
as §3

Assay [16] concerns WaGa. The assay is described as above. Conditions: MCC and control cell lines, CellTiter-Glo viability, 72 h; series mostly up to 46 µM. An outline of the steps:
as §3

The subject of assay [17] is C33A. As to the kind of experiment: Primary qHTS to identify gynecologic anti-cancer compounds using libraries of approved drugs and bioactive compounds (AID 1345084). Note: nearly all actives have a fitted effect of over 55% in size. As to conditions: Gynecologic cancer cell panel viability, ATPlite luminescence, 48 h; series mostly up to 57.5 µM. An outline of the steps: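 Measured: luminescence after ATPlite addition (15 min, RT). Exposure: 48 h, 37 C, 5% CO2.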

The test system of assay [18] is TAB109. As to the kind of experiment: qHTS profiling for inhibitors of Plasmodium falciparum proliferation (AID 504749). Note: nearly all actives have a fitted effect of over 60% in size. As to conditions: P. falciparum in erythrocytes, SYBR Green DNA, 72 h; series mostly up to 28.7 µM. The method, boiled down:
as §1

Assay [19] concerns CRL-7250. The assay can be described thus: qHTS assay to identify novel small-molecules to repurpose for Merkel cell carcinoma treatment (AID 1296009). Note: nearly all actives have a fitted effect of over 60% in size. Conditions: MCC and control cell lines, CellTiter-Glo viability, 72 h; series mostly up to 44.8 µM. The method, boiled down:
as §3

In assay [20] the test system is HEK293. The assay can be described thus: Cytotoxic Profiling of Annotated Libraries Using Quantitative High-Throughput Screening (AID 1296008). For max response: % is set by controls: 0 for no effect and ±100 for the full control effect. Note: nearly all actives have a fitted effect of over 60% in size. As to conditions: Five cell lines viability, CellTiter-Glo ATP luminescence, 48-72 h; max response: hits give low values. The method, boiled down: as §2

Values joined by “and” are separate entries in the source; they are usually repeats but may differ in a detail not shown here. Equal entries are not always repeated. Inconclusive results are not listed. A number with no mark means an inactive call. Active and inactive are the calls of the source. Calls come from the whole dose curve; as a rule, active = well fitted curve in the direction sought with a large enough effect; inconclusive = small, poorly fitted or top-dose-only effect, or another doubt; inactive = no such curve, though single readings can be large; an effect the other way counts as inactive or inconclusive.
Potency is the fitted concentration of half-maximal effect.

On to `NCCc1cc(O)c(O)cc1O`, for which the Potency result in assay [1], in [2], in assay [3], in [10], in assay [11] and in assay [12] was “inactive” throughout. The Potency entry in assay [13], in assay [15], in assay [16] and in [17] was “inactive” in each case. In addition, the max response in assay [4] was 3.51%; in assay [6], 9.04%. Also, the outcome in assay [5], in assay [7], in assay [8], in [9] and in [14] was inactive.

On to `CC(=O)[C@H]1CC[C@H]2[C@@H]3CC[C@H]4C[C@](C)(O)CC[C@]4(C)[C@H]3CC[C@]12C`, for which the Potency result in assay [18], in [1], in assay [2], in assay [10], in assay [11] and in assay [12] was “inactive” in each case. The Potency result in assay [13], in [15], in assay [16] and in assay [17] was “inactive” throughout. In addition, the call in assay [4], in assay [5], in assay [7], in assay [19], in assay [8] and in [9] was inactive. In addition, the outcome in assay [14] was inactive. For the same compound, in assay [6], the max response was -8.61%.

For the compound `Clc1ccc(CCC(Cn2ccnc2)Sc2c(Cl)cccc2Cl)cc1` (centres undefined), the max response is -0.661% in assay [4]; 1.06% in assay [6]; -8.13% and -9.95% in assay [7]. Also, in assay [20], the Potency is 26.4 µM (active). For the same compound, the Potency entry in [10], in assay [11], in assay [12] and in [16] was “inactive” throughout.

`Fc1ccc(C(OCCN2CCN(CCCc3ccccc3)CC2)c2ccc(F)cc2)cc1`: the Potency in [18] was 7.94 µM (active); in assay [1] it was 8.91 µM (active); in assay [2] it was 4.47 µM (active); in assay [3] it was 4.26 µM (active); in assay [4], 13.2 µM (active); in [20], 18.7 µM (active) and 21.1 µM (active). The Potency in [6] is 23.1 µM (active); in [12], 9.44 µM (active); in assay [13], 23.5 µM (active) and 4.73 µM (active); in assay [15], 23.7 µM (active); in assay [16], 8.41 µM (active). Moreover, the Potency result in assay [11] is “inactive”.

Take `CC(C)NCC(O)c1ccccc1Cl` (centres undefined): the values for the Potency in assay [18], in assay [1] and in assay [3] were 4.47 µM (active), 12.6 µM (active) and 3.38 µM (active), respectively. Also, the compound was classed as inactive in assay [4], in [19] and in assay [9]. In addition, the max response in [5] was -6.64%; in assay [6], -12%; in assay [7], -1.73%. For the same compound, the Potency result in [10], in [11], in [12], in assay [13], in assay [15] and in [16] was “inactive” each time. Further, in [17], the Potency entry is “inactive”.

As to `Cc1ccc(S(=O)(=O)N[C@@H](CCCCN)C(=O)CCl)cc1`, in assay [18], the Potency was 11.2 µM (active). Also, the results for the max response in [4] and in assay [6] were 3.77% and 32.5%, respectively. The outcome in assay [5], in [7], in [8] and in assay [14] was inactive. Also, the Potency result in [10], in assay [11], in assay [12], in assay [13], in [15] and in assay [16] was “inactive” in each case. The Potency entry in [17] is “inactive”.

Regarding `N[C@@H](Cc1ccc(N(CCCl)CCCl)cc1)C(=O)O`, the Potency was 11.2 µM (active) in assay [2]; 6.75 µM (active) in assay [3]; 20.9 µM (active) in assay [20]; 2.66 µM (active) and 2.96 µM (active) in assay [12]; 1.33 µM (active) and 469 nM (active) in [13]; 13.3 µM (active) and 13.2 µM (active) in assay [15]. For the same compound, in assay [16], the Potency was 4.22 µM (active) and 5.26 µM (active). In addition, the max response in assay [4] was -7.43%; in [5] it was -1%; in assay [6], -3.99% and -10.4%. In assay [17], the Potency entry was “inactive”.

In the case of `C[C@H]1O[C@@H](O[C@H]2[C@@H](O)C[C@H](O[C@H]3[C@@H](O)C[C@H](O[C@H]4CC[C@@]5(C)[C@H](CC[C@@H]6[C@@H]5CC[C@]5(C)[C@@H](C7=CC(=O)OC7)CC[C@]65O)C4)O[C@@H]3C)O[C@@H]2C)C[C@H](O)[C@@H]1O`, the Potency is 33.5 nM (active) and 48.5 nM (active) in assay [4]; 53.1 nM (active) and 61.1 nM (active) in [20]; 0.266 µM (active) in [5]; 73.1 nM (active) and 137 nM (active) in assay [6]; 0.0422 µM (active) in assay [11]; 0.0473 µM (active) in assay [12]. Also, the Potency in [13] is 23.7 nM (active); in assay [16], 0.0211 µM (active); in [17] it was 100 nM (active) and 89.1 nM (active). Also, in assay [7], the max response was -6.15%.

Consider `CC(C)CC(N(C)C)C1(c2ccc(Cl)cc2)CCC1` (centres undefined), for which the Potency entry in [18], in assay [1], in assay [2], in assay [3], in assay [10] and in assay [11] was “inactive” each time. Further, the Potency result in [12], in assay [13], in assay [15], in assay [16] and in assay [17] was “inactive” in each case. Moreover, the max response was 1.51% and -18.8% in assay [4]; -11.1% in assay [5]; 20.9% and 1.72% in assay [6]; -0.177% in assay [7]. Further, the outcome in assay [5], in assay [7], in [8] and in assay [14] was inactive.

Consider `NP(N)(=O)NC(=O)c1ccc(F)cc1`, for which the Potency entry in assay [18], in [1], in assay [2], in [3], in assay [10] and in assay [11] was “inactive” throughout. Also, the Potency entry in [12], in [13], in assay [15], in assay [16] and in assay [17] was “inactive” throughout. Also, the call in [4], in assay [5], in [19], in [8] and in [9] was inactive. Also, the max response is -13.3% in assay [6] and 4.85% in assay [7].

In the case of `COC1(CS(=O)c2ccccc2)CCN(CCc2c[nH]c3ccc(F)cc23)CC1` (centres undefined), the max response in assay [4] was -22.3%; in assay [20], -11.2%; in [5] it was -21.9%; in [6] it was -9.1%; in assay [7], -8%. Besides, the Potency entry in assay [10], in [11], in [12], in assay [13], in assay [15] and in [16] was “inactive” in each case.

`C[C@]12CC[C@H]3[C@@H](CCC4=CC(=O)CC[C@@H]43)[C@@H]1CC[C@@H]2OC(=O)CCc1ccccc1`: the max response in assay [4] was -4.34%; in [5] it was 1.58%; in assay [7] it was -2.8%. In [20], the Potency was 23.7 µM (active). The Potency result in assay [10], in assay [12], in [13], in [15], in assay [16] and in [17] was “inactive” in each case.
